Consider three molecules from PubChem BioAssay.

As a reminder, the inhibition is the change of the read-out against control, counted positive when it falls.

The nature of experiment [1]: antimalarial activity against Dd2 strain (AID 2302;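 active = growth inhibition above 50% at the single 2 µM test dose, taken to imply half-maximal potency below 2 µM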;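 note: 0% = DMSO untreated growth and 100% = chloroquine plus artemisinin killed control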). The following applies: P. falciparum Dd2 in RBCs, LDH growth readout, 72 h; at 2 µM; stronger effect = higher value.
The nature of experiment [2]: HepG2 cytotoxicity, primary screen, cytotoxicity control for P. falciparum antimalarial project, cell-based, ATP luminescence (AID 2303;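 active = inhibition above 50%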;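 note: 0% = DMSO wells and 100% = digitonin-killed cells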). The note with it: HepG2 viability, 24-48 h, at 10 µM, stronger effect = higher value.
For experiment [3], the target named is L-lactate dehydrogenase (Plasmodium falciparum (isolate CDC / Honduras)) (UniProt Q27743). The experiment is described as follows: PfLDH activity inhibition – cell lysate, 3D7 strain, counter-screen for P. falciparum growth inhibition project (AID 2304).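 Note: 0% = vehicle and 100% = reference inhibitor.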 The following applies: P. falciparum 3D7 crude extract, LDH APAD/NBT absorbance; at 2 µM; stronger effect = higher value. On the technique in general: The purpose of a counterscreen is to sort out artefacts and off-target activity.
Chain of L-lactate dehydrogenase (Plasmodium falciparum (isolate CDC / Honduras)) (Q27743 whole entry, looked up): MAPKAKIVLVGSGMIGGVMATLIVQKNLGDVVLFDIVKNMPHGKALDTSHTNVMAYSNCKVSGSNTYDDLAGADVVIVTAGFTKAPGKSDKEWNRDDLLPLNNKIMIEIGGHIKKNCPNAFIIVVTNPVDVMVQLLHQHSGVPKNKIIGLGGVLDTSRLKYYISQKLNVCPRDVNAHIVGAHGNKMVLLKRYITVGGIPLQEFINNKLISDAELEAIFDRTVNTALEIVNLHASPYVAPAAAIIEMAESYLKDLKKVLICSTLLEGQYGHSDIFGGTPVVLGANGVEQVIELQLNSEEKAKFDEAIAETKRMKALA

Experiment [4] is described as follows: inhibition of 3D7 malaria parasite growth – strain 3D7 (AID 2306).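 Note: 0% = DMSO wells and 100% = chloroquine plus artemisinin control wells.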 The following applies: P. falciparum 3D7 erythrocytic growth, LDH absorbance, 72 h; at 2 µM; stronger effect = higher value.
Experiment [5] deals with Calcium-dependent protein kinase 1 (Plasmodium falciparum (isolate 3D7)) (UniProt P62344). The experiment is described as follows: PfCDPK1 kinase inhibitors, biochemical, TCAMS library (AID 1159585; cut-off not given, nearly all actives have IC50 up to about 0.98 µM;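 note: inhibitors leave more ATP so luminescence rises with inhibition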). The following applies: recombinant PfCDPK1, Kinase-Glo ATP depletion luminescence. In general terms: In Kinase-Glo more light means more ATP remaining.
Chain of Calcium-dependent protein kinase 1 (Plasmodium falciparum (isolate 3D7)) (P62344 whole entry, looked up): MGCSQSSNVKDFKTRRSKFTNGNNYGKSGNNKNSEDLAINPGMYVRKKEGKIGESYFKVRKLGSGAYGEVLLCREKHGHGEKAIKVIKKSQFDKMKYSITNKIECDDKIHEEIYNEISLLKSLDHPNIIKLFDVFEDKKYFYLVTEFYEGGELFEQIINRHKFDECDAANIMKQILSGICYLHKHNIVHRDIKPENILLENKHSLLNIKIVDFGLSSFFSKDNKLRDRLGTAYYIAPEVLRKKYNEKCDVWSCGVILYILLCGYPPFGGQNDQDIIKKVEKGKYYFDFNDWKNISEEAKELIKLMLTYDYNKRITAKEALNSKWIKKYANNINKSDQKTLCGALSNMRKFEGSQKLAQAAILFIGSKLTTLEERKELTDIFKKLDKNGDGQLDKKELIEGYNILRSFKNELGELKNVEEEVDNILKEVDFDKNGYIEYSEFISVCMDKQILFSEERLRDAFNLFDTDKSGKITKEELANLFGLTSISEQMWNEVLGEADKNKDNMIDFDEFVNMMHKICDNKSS
Experiment [6] has as its target Plasmodium falciparum protein kinase 6 (PK6, PF3D7_1337100) (UniProt Q8IDW1). The experiment is described as follows: PfPK6 kinase inhibitors, biochemical, TCAMS library (AID 1159586). The following applies: recombinant PfPK6, Kinase-Glo ATP depletion luminescence.
Experiment [7] addresses Protein kinase 7 (PK7), Plasmodium falciparum 3D7 (PF3D7_0213400) (UniProt Q7YTF7). Nature of the experiment: inhibition of Plasmodium PK7 catalytic activity – biochemical, TCAMS antimalarial set, Kinase-Glo luminescence (AID 1159587). The note with it: recombinant PfPK7, Kinase-Glo ATP depletion luminescence.
Experiment [8] addresses Calcium-dependent protein kinase 4 (Plasmodium falciparum (isolate 3D7)) (UniProt Q8IBS5). Nature of the experiment: PfCDPK4 kinase inhibitors, biochemical, TCAMS library (AID 1159588; cut-off not given, nearly all actives have IC50 up to about 0.91 µM). The note with it: recombinant PfCDPK4, Kinase-Glo ATP depletion luminescence.

The structures appear in SMILES notation. Values without a mark were called inactive. For part of these data: Entries with a potency or affinity are not part of this list. Calls of active or inactive are those of the source. Unless noted, the rule behind the calls is not given here.

Chain of Protein kinase 7 (PK7), Plasmodium falciparum 3D7 (PF3D7_0213400) (Q7YTF7 1-343): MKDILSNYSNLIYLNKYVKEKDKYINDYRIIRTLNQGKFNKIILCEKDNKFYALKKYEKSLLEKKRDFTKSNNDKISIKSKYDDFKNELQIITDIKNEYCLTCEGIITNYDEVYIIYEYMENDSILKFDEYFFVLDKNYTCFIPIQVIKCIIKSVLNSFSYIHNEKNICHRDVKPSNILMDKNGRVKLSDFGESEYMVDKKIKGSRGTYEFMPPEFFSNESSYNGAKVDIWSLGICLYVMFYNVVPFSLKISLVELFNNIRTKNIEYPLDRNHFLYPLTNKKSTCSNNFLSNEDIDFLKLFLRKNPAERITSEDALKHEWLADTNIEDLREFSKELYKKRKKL
Chain of Plasmodium falciparum protein kinase 6 (PK6, PF3D7_1337100) (Q8IDW1 1-305): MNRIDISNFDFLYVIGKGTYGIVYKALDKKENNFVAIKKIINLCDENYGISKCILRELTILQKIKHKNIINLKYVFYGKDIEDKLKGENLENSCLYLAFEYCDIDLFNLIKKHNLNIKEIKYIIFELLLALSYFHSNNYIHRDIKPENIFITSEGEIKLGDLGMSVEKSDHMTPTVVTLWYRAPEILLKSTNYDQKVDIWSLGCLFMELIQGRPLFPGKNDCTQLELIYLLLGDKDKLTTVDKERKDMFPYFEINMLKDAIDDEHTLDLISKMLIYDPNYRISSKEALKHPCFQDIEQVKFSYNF
Chain of Calcium-dependent protein kinase 4 (Plasmodium falciparum (isolate 3D7)) (Q8IBS5 whole entry, looked up): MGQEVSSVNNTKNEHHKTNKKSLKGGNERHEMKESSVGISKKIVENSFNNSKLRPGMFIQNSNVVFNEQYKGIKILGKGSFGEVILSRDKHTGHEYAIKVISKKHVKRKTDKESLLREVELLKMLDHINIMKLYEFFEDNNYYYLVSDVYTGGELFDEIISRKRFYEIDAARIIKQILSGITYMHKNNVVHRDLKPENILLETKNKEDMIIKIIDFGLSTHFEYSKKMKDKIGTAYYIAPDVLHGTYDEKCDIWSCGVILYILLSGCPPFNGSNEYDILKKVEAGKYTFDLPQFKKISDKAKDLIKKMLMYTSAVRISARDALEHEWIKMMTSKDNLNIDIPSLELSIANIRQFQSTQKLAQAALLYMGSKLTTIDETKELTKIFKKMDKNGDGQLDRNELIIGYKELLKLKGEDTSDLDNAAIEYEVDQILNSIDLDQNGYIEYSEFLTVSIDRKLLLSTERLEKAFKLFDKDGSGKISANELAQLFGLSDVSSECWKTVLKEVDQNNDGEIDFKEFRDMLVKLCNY

Turning to `Cc1ccc(Nc2nc(NN=Cc3cccc([N+](=O)[O-])c3)nc(Nc3ccccc3)n2)c(C)c1`, the values for the growth inhibition in experiment [1] and in experiment [4] were 97% (active) and 91% (active), respectively. Moreover, the inhibition in experiment [2] was 9%; in experiment [3], 4%. Also, the result in experiment [5], in experiment [6], in experiment [7] and in experiment [8] was inactive.
For `O=C(Nc1cccc(C(F)(F)F)c1)c1cccc(S(=O)(=O)NCC2CCCN2CC2CCCCC2)c1` (centres undefined), the growth inhibition in experiment [1] was 2%; in experiment [4], 97% (active). The inhibition in experiment [2] is 6%; in experiment [3], 0%. Moreover, the result in experiment [5], in experiment [6], in experiment [7] and in experiment [8] was inactive.
With `CCC(C)c1ccc(NC(=O)Nc2ccc(Cn3ncc(N4CCCNCC4)c(Cl)c3=O)cc2)cc1` (centres undefined), the growth inhibition in experiment [1] was 31%; in experiment [4], 83% (active). The inhibition in experiment [2] is -6%; in experiment [3], -2%. Further, the outcome in experiment [5], in experiment [6], in experiment [7] and in experiment [8] was inactive.
